Screening data from PubChem.
Kir21 inh: inhibitors of mouse Kir2.1 inward-rectifier potassium channel; HEK293-Kir2.1, FluxOR thallium flux fluorescence; stronger effect = lower value; B-score at 10 µM; AID 1672; P35561; hit rate 0.85% among 310,000;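 active = fluorescence ratio B-score at or below minus 3 SD of library scores, with starting-brightness B-score within 2 SD, cut at about -4.2 in these data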;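 also: channel flux triggered by added potassium and thallium sulfate stimulus; B-score of peak minus minimum fluorescence over baseline after thallium stimulus; more negative B-score means stronger Kir2.1 block with less thallium influx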
KCNK3 block: human KCNK3 channel inhibition, primary screen | CHO-KCNK3 thallium flux, FluxOR fluorescence; stronger effect = lower value | B-score at 10 µM | hit rate 0.84% among 340,000 | AID 602410;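 active = B-score under library mean minus 4 SD, starting fluorescence ratio at most library mean plus 5 SD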;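 also: more negative B-score means stronger inhibition of thallium flux through KCNK3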
KCNK9 block: human KCNK9 channel inhibition; HEK293 KCNK9, FluxOR thallium flux fluorescence; stronger effect = lower value; B-score at 10 µM; hit rate 1.2% among 310,000;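 active = ratio B-score over 3 SD below the library mean, with starting fluorescence within 5 SD of its mean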;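 also: negative B-score means less thallium flux so channel inhibition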
TMEM16A act: activators or potentiators of mouse TMEM16A chloride channel; Q8BHY3; HEK293 TMEM16A/YFP-H148Q/I152L, iodide quench fluorescence; stronger effect = lower value; B-score at 10 µM; hit rate 0.3% among 340,000; AID 623877;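 active = fluorescence-ratio B-score plate-corrected deviation score at least 3 library SD below zero, with starting fluorescence score within 5 deviations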;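 also: channel opened by trigger with iodide after compound preincubation; score built on the fluorescence ratio of max minus min over baseline; more negative score means more quench and so TMEM16A activation or potentiation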
Target sequence (Q8BHY3 whole entry, looked up): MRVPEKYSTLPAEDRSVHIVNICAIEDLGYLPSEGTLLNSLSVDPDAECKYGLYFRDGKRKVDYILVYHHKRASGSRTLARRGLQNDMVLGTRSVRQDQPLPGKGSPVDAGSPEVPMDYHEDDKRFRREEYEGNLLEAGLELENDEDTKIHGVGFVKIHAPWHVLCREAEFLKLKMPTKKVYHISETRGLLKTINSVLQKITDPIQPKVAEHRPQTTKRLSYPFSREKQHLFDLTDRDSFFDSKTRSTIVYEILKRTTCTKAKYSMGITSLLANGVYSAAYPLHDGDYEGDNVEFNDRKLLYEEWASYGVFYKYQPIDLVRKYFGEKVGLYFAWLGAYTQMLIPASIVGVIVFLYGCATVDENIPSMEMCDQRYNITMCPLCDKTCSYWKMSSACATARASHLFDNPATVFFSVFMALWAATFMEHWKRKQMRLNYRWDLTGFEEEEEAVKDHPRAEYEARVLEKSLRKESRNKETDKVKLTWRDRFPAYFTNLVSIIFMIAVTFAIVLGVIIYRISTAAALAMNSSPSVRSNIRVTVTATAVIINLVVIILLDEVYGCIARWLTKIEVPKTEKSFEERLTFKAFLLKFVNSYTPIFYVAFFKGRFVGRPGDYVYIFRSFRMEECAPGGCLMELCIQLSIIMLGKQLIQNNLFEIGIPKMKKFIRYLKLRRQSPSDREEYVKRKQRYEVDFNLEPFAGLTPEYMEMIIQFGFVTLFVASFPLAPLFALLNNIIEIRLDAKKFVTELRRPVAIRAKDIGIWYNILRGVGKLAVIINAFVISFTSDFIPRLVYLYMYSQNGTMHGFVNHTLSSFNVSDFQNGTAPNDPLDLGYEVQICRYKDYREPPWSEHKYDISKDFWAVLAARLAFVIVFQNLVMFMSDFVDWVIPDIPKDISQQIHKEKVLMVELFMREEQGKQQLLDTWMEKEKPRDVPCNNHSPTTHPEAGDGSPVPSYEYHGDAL
ANO1 block: blocks the mouse calcium-activated chloride channel TMEM16A; Q8BHY3; HEK293 TMEM16A/YFP iodide influx fluorescence, ionomycin; normalized B-score (activity score, 25-100; higher = stronger inhibition) at 10 µM; hit rate 1.2% among 310,000; AID 588511;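 active = ratio plate-corrected score three or more library SD toward inhibition, starting fluorescence score within five deviations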;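 also: score derived from kinetic fluorescence span divided by baseline fluorescence per well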
KCNK9 inh conf: confirmation of human KCNK9 potassium channel inhibitors | shares compounds with KCNK9 block | HEK293 KCNK9 cells, FluxOR thallium flux fluorescence | inhibition, % at 10 µM | hit rate 43% among 4,900 | AID 492992;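 active = thallium signal inhibited by more than 5 SD of the compound-free buffer control wells, on both duplicate plates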;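 also: 0% = assay buffer control wells without compound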
Kir21 sel: selectivity of KCNK9 modulators against mouse Kir2.1 | shares compounds with KCNK9 block | Kir2.1 cells, FluxOR thallium flux fluorescence | inhibition, % at 10 µM | hit rate 4% among 4,900;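 active = thallium signal drop more than 5 SD beyond the mean of the no-compound control wells, seen in both duplicate plates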;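 also: signal is fluorescence rise after thallium addition divided by baseline fluorescence; plate controls were assay buffer only for no effect and full block by chlorpromazine control for full effect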
KCNK9 uninduced: non-induced cell nonspecific activity of KCNK9 modulators; shares compounds with KCNK9 block; non-induced KCNK9-HEK293, FluxOR thallium flux; inhibition, % at 10 µM; hit rate 40% among 4,900; AID 492997;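 active = thallium signal drop beyond 5 SD of the untreated control mean, on both duplicate plates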;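 also: plate controls were buffer only IC0 wells for no effect and SID17386958 at its maximal inhibitory level for full effect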
* marks the source's active call; other numbers are inactive results; i = inactive; . = no result given. Shown are actives, neighbours in structure and some others; about 3.5% of the full set was active somewhere.

SMILES	Kir21 inh	KCNK3 block	KCNK9 block	TMEM16A act	ANO1 block	KCNK9 inh conf	Kir21 sel	KCNK9 uninduced
Cn1c2ccccc2c(=O)c2cc(C#Cc3ccc(N)cc3)ccc21	1.5	i	-8.5*	i	i	38%*	i	26%*
N#CC(c1ccccc1)C1CCN(Cc2ccccc2)CC1 (configuration not stated)	-5.2*	i	i	i	i	i	i	i
CCCCn1c(N)c(N(CC(C)C)C(=O)CCNC(=O)c2ccc(Br)cc2)c(=O)[nH]c1=O	0.94	i	i	i	i	.	.	.
CSc1ccc(C(=O)C2CCCN(C(=O)c3cc4cc(F)ccc4[nH]3)C2)cc1 (configuration not stated)	-3.3	i	i	i	i	i	i	i
CC(C)(C)NC(=O)CN1CCN(C(=O)CCl)CC1	1.3	i	i	i	i	.	.	.
Cc1c(C(=O)c2ccc(Cl)cc2Cl)cnc2cc3c(cc12)OCO3	1.6	i	-16*	i	i	62%*	i	30%*
COc1ccc(OC)c(-c2csc(N(Cc3ccco3)C(=O)c3cccs3)n2)c1	2.3	i	-12*	i	i	49%*	i	43%*
O=C(Nc1ccccc1-c1nnc(SCc2ccccc2Cl)o1)c1ccccc1	0.77	i	i	i	i	i	i	i
Cc1ccc(-c2csc(NC(=O)CSc3nc(C)cc(=O)[nH]3)n2)cc1	-0.8	.	i	.	i	.	.	.
CC(C)(C)[C@H]1CCC(=O)N([C@H](CSc2ccc(Br)cc2)Cc2ccccc2)CC1	.	i	.	i	.	.	.	.
O=S(=O)(c1ccc(F)cc1)N1CC2CCCN2c2ccc(C(F)(F)F)cc21 (configuration not stated)	0.48	i	-13*	i	i	30%*	i	42%*
Nc1c(-c2ccccc2)c(CSc2nc3ccccc3[nH]2)nn1-c1cccc(Cl)c1	-0.53	i	-13*	i	i	71%*	i	38%*
COc1ccc(Oc2cccc(Cl)c2CNC(=O)c2ccccc2C(=O)O)cc1	4	i	i	i	i	.	.	.
CCNCC(=O)N1c2ccccc2CCc2ccc(NC(=O)OCC)cc21	-0.17	i	-11*	i	i	54%*	i	34%*
Cn1cc(/C=C/c2cc[n+](C)cc2)c2cc(F)ccc21	-12	i	i	i	i	.	.	.
CSc1cccc(NC(=O)CN(Cc2ccc(Cl)cc2)S(C)(=O)=O)c1	-0.56	i	i	i	i	.	.	.
CCOC(=O)c1c(-c2ccc(-c3ccccc3)cc2)csc1NC(=O)CNCCN(C)C	-3.7	i	-10*	i	i	57%*	32%*	29%*
COc1ccc(C(c2nnnn2Cc2ccccc2)N2CCN(c3nc4ccccc4s3)CC2)cc1OC (configuration not stated)	-0.41	i	-8.7*	i	i	i	i	i
Brc1cc2c(cc1C1Nc3ccccc3C3C=CCC31)OCO2 (configuration not stated)	2.2	i	-8.3*	i	i	56%*	i	42%*
O=C(O)c1cccc(N2C(=O)c3ccc(Oc4ccc(Cl)cc4)cc3C2=O)c1	-1	i	i	i	i	.	.	.
CCOc1ccccc1-n1c(SCC(=O)Nc2nccs2)nnc1-c1ccoc1C	0.53	i	-8.7*	i	i	47%*	i	26%*
COc1ccc(-c2csc(N(Cc3ccco3)C(=O)c3cccs3)n2)cc1	-2.2	i	-9.4*	i	i	50%*	i	40%*
